Screen size: about 69,000 compounds; about 8,600 (12%) showed an effect of 50% or more. The full list was thinned out, with strong results kept by preference.

The assay deals with Plasmodium berghei. Put plainly: Screen against P. berghei liver stage (PbLuc), transformed with Luciferase, at 10uM. The class given is functional, HepG2. Particulars: tested at 10 uM.
Regarding `CCN(CC)c1ccc(CNC(=O)N2CCC(C#N)CC2)cc1`, the INHIBITION was 2.91%. In the case of `c1cncc(COC2COC3(CCN(c4cnccn4)CC3)C2)c1` (stereo not drawn), the INHIBITION is 60%.

As for `Cc1cc(CN2CCOC(C)(C(=O)N3CCOCC3)C2)no1` (stereo not drawn), the INHIBITION was 0.301%.

Consider `CCc1nc2c(s1)C(N(C)C(=O)c1csnn1)CCC2` (stereo not drawn), for which the INHIBITION is listed as 68%. As for `CN(C)c1ccc(C(O)CNC(=O)NCCCc2ccccc2)cc1` (stereo not drawn), the INHIBITION is listed as 5.91%. With `O=C1Nc2ccccc2C12CCCN(Cc1ccncc1)C2` (stereo not drawn), the INHIBITION is reported as 16.6%. For `CCc1sc(C(=O)N2CCC(Nc3ccc(C)nn3)CC2)cc1C`, the INHIBITION worked out at 42%. For `OC(CN1CCN(CCOCC(F)(F)F)CC1)c1ccccc1` (stereo not drawn), the INHIBITION amounted to 56.9%. On to `Cc1cc(C(=O)NCCN2CCCCC2C)nn1C(C)(C)C` (stereo not drawn), for which the INHIBITION turned out to be 52.7%. For `CCc1nc(C)c(CN2CCN(c3ncnc4scc(C)c34)CC2)[nH]1`, the INHIBITION came out at 30.5%. With `Cn1ccc2cc(C(=O)N3CC[C@@]4(O)CCCC[C@H]4C3)ccc21`, the INHIBITION turned out to be -4.87%. For the molecule `CCN1CCC[C@@H]1CNC(=O)c1cc(COc2ccccc2)[nH]n1`, the INHIBITION is 33.4%. Next, `CCNC(=O)c1ccc(NC(=O)N(C)Cc2cc(C)on2)cc1`: -41.4%.

For the molecule `CC1(c2ccccc2)CCCN(Cc2cncn2C2CCCC2)C1` (stereo not drawn), the INHIBITION turned out to be 89.6%. `CCn1nc(C)c(C(=O)Nc2ccc3c(c2)C(C)(C)C(=O)N3C)c1C`: the INHIBITION was 23.4%. Turning to `CC(C)c1noc(C(C)N2CCN(CCCN3CCCC3=O)CC2)n1` (stereo not drawn), the INHIBITION is reported as -38.7%. Regarding `Cc1nn(C)c(N(C)C)c1CNCC(O)c1ccccc1F` (stereo not drawn), the INHIBITION is on record as 25.1%. For `CCc1cc(=O)n(CC(=O)N2CCCC2)c(-c2ccccc2)n1`, the INHIBITION was 4.35%.

`Cc1cc2n(n1)CC(CNCc1ccccc1-n1cccn1)CN2` (stereo not drawn): the INHIBITION is reported as -18.605%. Regarding `CN(C)C[C@H]1CC[C@@H](Cc2ccc3c(cnn3C)c2)O1`, the INHIBITION was 32.4%. On to `CC(=O)NCc1cc(-c2cccs2)n(C2CCCC2)n1`, for which the INHIBITION was 1.74%. In the case of `Cc1ccccc1C1(CNC(=O)c2ccc(S(C)(=O)=O)cc2)CC1`, the INHIBITION came out at 30.3%. As to `COCCn1ccc2cc(C(=O)NC3CCOC(C)(C)C3)ccc21` (stereo not drawn), the INHIBITION is -16.5%. Consider `Cc1noc(C)c1CN1CCCC1c1c(C)nn(C)c1Cl` (stereo not drawn), for which the INHIBITION came out at -16%. On to `COc1ccccc1CC(C)(C)C(=O)NCC(=O)Nc1cccnc1`, for which the INHIBITION is given as 56.6%. Take `CCN1CCC2(CC1)NC(=O)c1cc(Br)ccc1-n1nnnc12`: the INHIBITION was found to be 33.3%. On to `CCCn1ncc(CN(Cc2cccnc2)Cc2ccsc2)c1C`, for which the INHIBITION amounted to 22.9%. As for `Cc1nc(COc2ccc(CNCC3CN(C)CCO3)cc2)cs1` (stereo not drawn), the INHIBITION turned out to be 32.4%.

(Values after ChEMBL document CHEMBL4513216, “Probing the Open Global Health Chemical Diversity Library for Multistage-Active Starting Points for Next-Generation Antimalarials” (ACS Infect Dis, 2020).)
